# WRN helicase inh-1 = inhibitors of human WRN helicase. Q14191. WRN helicase unwinding, fluorescent forked duplex, kinetic. Potency, µM (titrated, usually from 114 µM), for the others: top-dose activity change, negative = inhibition, usual class: inhibitors. 360,000 compounds, 0.46% hits; further: potency means the concentration at half of the fitted maximal effect; on the % scale 0 is the no-effect control and ±100 the full control effect; nearly all actives have a fitted effect of over 55% in size
#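 Fluorescence dequenching readout, ex 525 nm/em 598 nm, kinetic mode: forked duplex DNA (100 nM final) with adjacent fluorophore and quencher unwound by WRN (20 nM final) with 2 mM ATP. Compound preincubation 15 min, room temperature.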
# PI5P4K alpha inh = PI5P4K alpha (human) kinase inhibition | 330,000 compounds, 1.2% hits | max response, % | AID 652105 | P48426 | PI5P4Kalpha enzyme, ADP-Glo luminescence, 60 min; active compounds read low; active means max response of -50% or lower; inconclusive means between -30% and -50%; inactive means -30% or higher; further: value at the top dose of about 77 µM; on the % scale 0 is the no-effect control and ±100 the full control effect
#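 Compounds were pin-transferred onto PI5P4Kalpha and substrate in HEPES pH 7.4 buffer with EGTA, CHAPS and 5% DMSO. ATP (5 microM final) started the reaction, which ran 60 minutes at room temperature before ADP-Glo detection.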
# Pol beta inh-1 = DNA polymerase beta (human) inhibition. AID 485314. Potency, µM (series often up to 114 µM), without a hit: top-dose activity change, negative = inhibition, most hits filed as inhibitors. Pol beta primer extension/strand displacement, fluorescence kinetic. 340,000 compounds, 1.3% hits; further: potency means the concentration at half of the fitted maximal effect; on the % scale 0 is the no-effect control and ±100 the full control effect
#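 Enzyme-only controls used 10 nM Pol beta; buffer lacking enzyme served as negative control. Compound preincubated 15 min, then 50 nM substrate added; 0 and 10 min reads at room temperature.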
# Pol eta inh-1 = blocks human DNA polymerase eta activity; Q9Y253; recombinant Pol eta, fluorescent DNA replication assay; Potency, µM (titrated, usually from 114 µM), inactives show top-dose activity change, negative = inhibition, most hits filed as inhibitors; 390,000 compounds, 1.2% hits; AID 588591; further: potency means the concentration at half of the fitted maximal effect; on the % scale 0 is the no-effect control and ±100 the full control effect
#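 Pol eta (10 nM) was preincubated with compounds for 15 min at room temperature, after which fluorescent replication substrate (50 nM final) was added to start the reaction. Fluorescence was read kinetically at 0 and 10 min.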
# Pol iota inh = inhibitors of human DNA polymerase iota. AID 588590. Potency, µM (series often up to 115 µM), inactives show top-dose activity, negative = inhibition, most hits filed as inhibitors. Q9UNA4. Pol iota fluorescent replication assay, 10 min. 390,000 compounds, 1% hits; further: potency means the concentration at half of the fitted maximal effect
#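 Fluorescent replication assay read twice, at 0 min and 10 min after adding 50 nM (final) substrate. Enzyme (10 nM) and compounds were first incubated 15 min at room temperature; enzyme-free buffer wells were negative controls.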
# POLK inh = inhibitors of human DNA polymerase kappa | AID 588579 | Potency, µM (highest dose often 107 µM), for the others: at the top dose activity, negative = inhibition, hits mostly inhibitors | Q9UBT6 | purified Pol kappa, fluorescent DNA synthesis assay, 10 min | 400,000 compounds, 0.53% hits; further: potency means the concentration at half of the fitted maximal effect; on the % scale 0 is the no-effect control and ±100 the full control effect
# Target sequence (Q9UBT6 whole entry, looked up): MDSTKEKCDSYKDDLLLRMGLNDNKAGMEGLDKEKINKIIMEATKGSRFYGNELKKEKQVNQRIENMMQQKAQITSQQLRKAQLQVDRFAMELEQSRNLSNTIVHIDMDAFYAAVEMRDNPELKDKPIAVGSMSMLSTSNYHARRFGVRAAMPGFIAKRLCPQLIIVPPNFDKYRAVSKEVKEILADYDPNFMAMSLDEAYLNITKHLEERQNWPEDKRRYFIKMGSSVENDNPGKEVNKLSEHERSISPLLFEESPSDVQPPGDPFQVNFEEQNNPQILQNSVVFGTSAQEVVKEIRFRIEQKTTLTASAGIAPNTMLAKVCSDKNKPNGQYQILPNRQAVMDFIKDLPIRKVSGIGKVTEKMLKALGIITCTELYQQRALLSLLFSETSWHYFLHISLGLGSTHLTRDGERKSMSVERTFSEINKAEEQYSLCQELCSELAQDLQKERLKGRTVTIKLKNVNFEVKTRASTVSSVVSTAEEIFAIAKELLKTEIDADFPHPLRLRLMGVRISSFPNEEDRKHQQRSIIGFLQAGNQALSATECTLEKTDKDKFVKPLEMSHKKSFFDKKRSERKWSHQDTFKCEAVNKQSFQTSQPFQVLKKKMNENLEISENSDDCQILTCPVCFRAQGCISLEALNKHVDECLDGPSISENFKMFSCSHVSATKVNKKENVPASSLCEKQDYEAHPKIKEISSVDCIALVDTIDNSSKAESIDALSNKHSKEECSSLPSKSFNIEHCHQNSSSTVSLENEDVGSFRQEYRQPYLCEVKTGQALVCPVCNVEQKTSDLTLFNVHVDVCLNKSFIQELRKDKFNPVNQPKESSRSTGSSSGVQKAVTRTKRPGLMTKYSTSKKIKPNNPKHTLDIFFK
#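 50 nM final substrate added after 15 min RT preincubation of 10 nM Pol kappa with compound; fluorescence read at 0 and 10 min.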
# Pol beta inh-2 = Inhibitors of human DNA polymerase beta, hit validation | shares compounds with Pol beta inh-1 | Pol beta primer extension/strand displacement, fluorescence kinetic | Potency, µM, hits mostly inhibitors | 250 compounds, 87% hits | AID 540280; calls by dose curve; further: potency means the concentration at half of the fitted maximal effect
# Klenow inh = inhibits Klenow fragment polymerase in counter-screen. shares compounds with Pol beta inh-1. Klenow exo- polymerase counter-screen, fluorescent DNA substrate. activity change, negative = inhibition, % at 57.1 µM. 250 tested, under 10 active. AID 540300
# HIV RT counter = counter-screen for DNA polymerase beta inhibitors: HIV-1 RT inhibition; 250 tested, under 10 active; shares compounds with Pol beta inh-1; AID 540301; HIV-1 RT polymerase activity, counter-screen; activity % (negative = inhibition, positive = activation), % at 57.1 µM
# POLB valid = DNA polymerase beta inhibition, radiolabeled validation; shares compounds with Pol beta inh-1; radiolabeled primer extension gel assay, phosphorimager; inhibition, % at 10 µM; 110 compounds, 91% hits; AID 540325;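 active means inhibition at 10 µM of 30% or more; inconclusive means no clear call, values can overlap the other calls; inactive means inhibition at 10 µM under 30%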
# PGK validate = validation of Trypanosoma brucei phosphoglycerate kinase inhibitors | TbPGK coupled GAPDH assay, Kinase-Glo luminescence | Potency, µM (top dose mostly 57.5 µM), without a hit: at the top dose activity change, negative = inhibition, most hits filed as inhibitors | 500 compounds, 79% hits | shares compounds with POLK inh; further: potency means the concentration at half of the fitted maximal effect; on the % scale 0 is the no-effect control and ±100 the full control effect; nearly all actives have a fitted effect of over 65% in size
# Pol iota confirm = Inhibitors of human DNA polymerase iota, confirmation. shares compounds with POLK inh. Pol iota primer extension, TAMRA/BHQ fluorescence. Potency, µM, hits mostly inhibitors. 1,500 compounds, 77% hits; further: potency means the concentration at half of the fitted maximal effect
# Pol eta inh-2 = Pol eta (human) inhibition, cherry-pick confirmation. shares compounds with Pol eta inh-1. Pol eta primer extension, TAMRA/BHQ fluorescence, 10 min. Potency, µM, actives largely listed as inhibitors. 2,600 compounds, 64% hits; further: potency means the concentration at half of the fitted maximal effect
# WRN helicase inh-2 = confirmation of human WRN helicase inhibitors | 610 compounds, 63% hits | WRN helicase DNA unwinding, fluorescence kinetic | Potency, µM (highest dose often 57.1 µM), inactives show at the top dose activity, negative = inhibition, actives largely listed as inhibitors | AID 720497 | shares compounds with WRN helicase inh-1; further: potency means the concentration at half of the fitted maximal effect; nearly all actives have a fitted effect of over 65% in size
# TO DNA binding = DNA binding via thiazole orange displacement | Potency, µM (doses to about 57.1 µM), inactives show at the top dose activity change, negative = inhibition, hits mostly inhibitors | AID 720499 | thiazole orange DNA binding displacement, fluorescence | 610 compounds, 10% hits | shares compounds with WRN helicase inh-1;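 further: drop in dye fluorescence marks compound binding to DNA; potency means the concentration at half of the fitted maximal effect; on the % scale 0 is the no-effect control and ±100 the full control effect; nearly all actives have a fitted effect of over 60% in size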
# BLM helicase inh = BLM helicase inhibition, WRN selectivity check | 610 compounds, 60% hits | Potency, µM (doses to about 57.1 µM), without a hit: at the highest dose activity change, negative = inhibition, actives largely listed as inhibitors | shares compounds with WRN helicase inh-1 | AID 720503 | Recombinant BLM helicase DNA unwinding, red fluorescence; further: potency means the concentration at half of the fitted maximal effect; nearly all actives have a fitted effect of over 60% in size
# ADP-Glo counter = ADP-Glo luciferase interference, PI5P4K counter-screen. Potency, µM (titrated, usually from 76.9 µM), without a hit: at the top dose activity change, negative = inhibition, most hits filed as inhibitors. shares compounds with PI5P4K alpha inh. 1,100 tested, under 10 active. ADP-Glo detection counter-screen, luciferase luminescence, no enzyme. AID 743285
# * = called active by the depositor; ? = inconclusive; nt = not tested or not shown; [ ] = remark or other dose. Rows were chosen to be rich in hits. Some 2.8% of all compounds tested hit in one or more screens of this group. Unless noted, the call rests on the fitted dose curve; in most records, active means well fitted curve in the direction sought with a large enough effect; inconclusive means small, poorly fitted or top-dose-only effect, or another doubt; inactive means no such curve, though single readings can be large; an effect the other way counts as inactive or inconclusive.
SMILES,WRN helicase inh-1,PI5P4K alpha inh,Pol beta inh-1,Pol eta inh-1,Pol iota inh,POLK inh,Pol beta inh-2,Klenow inh,HIV RT counter,POLB valid,Pol iota confirm,Pol eta inh-2,others
Cc1ccc2nc(-c3ccc(NC(=O)CSCC(=O)O)cc3)sc2c1,-3%,-2,-15%,2%,2%,-19%,nt,nt,nt,nt,nt,nt,
CCc1ccc(NC(=O)Nc2cn(C)c(=O)c3ccccc23)cc1,nt,nt,-18%,-5%,?,-20%[60.1 µM],nt,nt,nt,nt,nt,nt,
CN(CC(=O)NC(=O)NCc1ccco1)Cc1nc2ccccc2c(=O)[nH]1,?,nt,20µM*,?,25µM*,?,35*,-26,37,83*,60*,?,
O=C(CC1C(=O)N(c2ccccc2)C(=O)N1Cc1ccc2c(c1)OCO2)Nc1ccccc1 (stereo not drawn),nt,nt,8%,-22%,13%,-1%,nt,nt,nt,nt,nt,nt,
Cc1sc(NC(=O)c2sc3nc4c(C)cccc4cc3c2N)c(C#N)c1C,?,-63*,5µM*,2.8µM*,?,-27%,8.9*,-30,2,nt,nt,nt,ADP-Glo counter=-6%
COc1ccc(-c2cc(=O)oc3c(O)c(O)ccc23)cc1,13µM*,-17,10µM*,7.9µM*,?,?,6.3*,-9,17,nt,67*,?,PGK validate=9.2µM*;WRN helicase inh-2=5.4µM*;TO DNA binding=-5%;BLM helicase inh=3.8µM*
CC1=NN(c2nc(-c3ccc(C)cc3)cs2)C(=O)C1N=Nc1cccc(C)c1 (stereo not drawn),-23%,2,?,-14%,11%,-4%,nt,nt,nt,nt,nt,nt,
Cc1cc(SCc2cccc([N+](=O)[O-])c2)nc(=O)[nH]1,-11%,?,?,4%,?,-23%,nt,nt,nt,nt,nt,nt,
COc1ccc(O)c(C(=O)c2cc(SCC(=O)O)c3nc4sc5c(c4c(=O)n3c2)CCCC5)c1,25µM*,?,?,22µM*,?,?,nt,nt,nt,nt,21*,48*,WRN helicase inh-2=22µM*;TO DNA binding=?;BLM helicase inh=5.4µM*
O=c1c2c3c(sc2[nH]c(=S)n1Cc1ccco1)CCC3,?,-59*,8.9µM*,20µM*,18µM*,?,16*,-12,-3,nt,42*,43*,ADP-Glo counter=-8%
COc1ccc(CCn2c(O)cc3nn(-c4nc5ccccc5s4)c(=O)c-3c2C)cc1,?,-81*,1.8µM*,50µM*,?,22µM*,?,-32,36,97*,nt,nt,ADP-Glo counter=3%
Cc1cccc(N2CCN(S(=O)(=O)c3cc(C(=O)Nc4ccc(Oc5ccccc5)cc4)ccc3F)CC2)c1C,nt,nt,-1%,-18%,9%,3%[60.1 µM],nt,nt,nt,nt,nt,nt,
Cc1ccc(CCNC(=O)CSCc2nc(-c3ccc(C)cc3)oc2C)cc1,nt,nt,-24%,-17%,10%,3%,nt,nt,nt,nt,nt,nt,
COc1ccc(-n2nnnc2SCC(=O)c2ccc(O)c(O)c2)cc1,16µM*,nt,20µM*,40µM*,?,40µM*,13*,-30,10,nt,nt,nt,WRN helicase inh-2=6.8µM*;TO DNA binding=?;BLM helicase inh=11µM*
Cc1ccc(NC(=O)c2c3c(nc4ccccc24)CCC3)cc1S(=O)(=O)N(C)C,-3%[11.6 µM],-52*,10µM*,?,22µM*,79µM*,35*,-16,45,89*,nt,?,ADP-Glo counter=3%
COc1ccc(CN=C2NC(=O)CC(C(=O)Nc3ccc(F)cc3)S2)cc1 (stereo not drawn),8%,-4,-10%[57.1 µM],-15%,-2%,-7%,nt,nt,nt,nt,nt,nt,
CC(NC(=O)CN1C(=O)COc2ccc(Cl)cc21)c1ccccc1 (stereo not drawn),nt,nt,1%,-8%,23%,-29%,nt,nt,nt,nt,nt,nt,
Cc1nnc(NC(=O)COc2ccc3c(C)cc(=O)oc3c2)s1,?,?,20µM*,10µM*,?,-23%,22*,3,-4,96*,60*,76*,
O=C(Nc1cccc(S(=O)(=O)NC2=NCCC2)c1)c1cc(-c2ccco2)nc2ccccc12,?,-75*,3.5µM*,10µM*,8.9µM*,32µM*,4.5*,-39,6,nt,34*,24*,ADP-Glo counter=-4%
Cc1cc(Nc2ccccc2C(=O)O)n2ncnc2n1,7%,nt,nt,6%,nt,nt,nt,nt,nt,nt,nt,nt,ADP-Glo counter=1%
O=C(CCCn1c(SCC(=O)c2ccc(O)c(O)c2)nc2ccccc2c1=O)NCC1CCCO1 (stereo not drawn),22µM*,nt,7.9µM*,20µM*,14µM*,20µM*,10*,-25,-12,nt,nt,60*,
COc1ccc(N(CC(=O)NCCSCc2ccco2)S(=O)(=O)c2ccccc2)cc1,-7%,0,-11%,-3%,38%,-7%,nt,nt,nt,nt,nt,nt,

# Screening data deposited in PubChem by National Center for Advancing Translational Sciences (NCATS).
